# Source: PubChem BioAssay (National Center for Advancing Translational Sciences (NCATS))
# MCF10A rereplic = induces DNA re-replication in MCF 10a normal breast cells; 350,000 compounds, 2.9% hits; AID 624296; Potency, µM (top dose mostly 46.1 µM), inactives show at the highest dose activity, positive = re-replication, most hits filed as activators; MCF 10A DNA re-replication, Hoechst nuclear intensity, 48 h; further: potency means the concentration at half of the fitted maximal effect; % of control where 0% means no effect; nearly all actives have a fitted effect of over 50% in size
# SW480 rereplic = inducers of DNA re-replication in SW480 colon cancer cells; SW480 DNA re-replication, Hoechst DNA content imaging, 48 h; Potency, µM (top dose mostly 46.1 µM), for the others: at the highest dose re-replication activation, hits mostly activators; 340,000 compounds, 1.8% hits; AID 624297; further: potency means the concentration at half of the fitted maximal effect; % of control where 0% means no effect; nearly all actives have a fitted effect of over 55% in size
#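 Per well, 250 cells were exposed to pinned compound for 48 hr. Nuclear DNA was visualised with Hoechst (40 min, 37 C) and total object intensity recorded by fluorescence scanning.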
# RORgamma inh = blocks mouse ROR gamma transcriptional activity. 310,000 compounds, 5.4% hits. Potency, µM (top dose mostly 53.6 µM), without a hit: at the highest dose activity change, negative = inhibition, actives largely listed as inhibitors. P51450. Drosophila S2 Gal4-RORgamma UAS-luciferase reporter, 20 h; further: potency means the concentration at half of the fitted maximal effect; on the % scale 0 is the no-effect control and ±100 the full control effect; nearly all actives have a fitted effect of over 60% in size
# Target sequence (P51450 whole entry, looked up, the tested form may be a part): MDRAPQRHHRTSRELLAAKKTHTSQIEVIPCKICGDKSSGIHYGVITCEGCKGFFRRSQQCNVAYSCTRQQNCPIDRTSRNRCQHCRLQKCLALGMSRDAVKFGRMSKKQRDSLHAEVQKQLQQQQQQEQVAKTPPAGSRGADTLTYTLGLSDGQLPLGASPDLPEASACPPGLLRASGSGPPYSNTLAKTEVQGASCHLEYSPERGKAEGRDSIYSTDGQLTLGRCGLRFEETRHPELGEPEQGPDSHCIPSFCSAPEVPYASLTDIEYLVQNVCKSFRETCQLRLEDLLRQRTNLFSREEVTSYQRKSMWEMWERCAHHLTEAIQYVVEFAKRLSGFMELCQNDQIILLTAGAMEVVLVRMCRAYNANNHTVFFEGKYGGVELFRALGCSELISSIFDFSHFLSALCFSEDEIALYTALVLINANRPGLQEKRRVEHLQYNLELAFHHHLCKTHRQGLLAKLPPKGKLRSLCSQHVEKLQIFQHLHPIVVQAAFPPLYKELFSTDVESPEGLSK
#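 Luciferase reporter read in Schneider cells carrying Gal4-RORγ (mouse) and UAS-Photinus luciferase; cells given compound 1 h before 700 uM copper sulfate induction, then incubated 20 h at ambient temperature.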
# IL1B secr inh = inhibitors of inflammasome signaling (IL-1 beta secretion); THP-1 LPS/ATP IL-1B secretion, AlphaLISA, 16 h; hits give low values; activity change, % at 57.5 µM; 360,000 compounds, 4.7% hits; in the data active means activity change below about -50%; inconclusive means mostly about -30% to -49%; further: on the % scale 0 is the no-effect control and ±100 the full control effect
#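 Secreted IL-1B measured by AlphaLISA bead assay after 16 h compound exposure of THP-1 cells; compounds (final up to 57.5 uM) added 1 h before LPS (250 ng/mL) and ATP (1.25 mM) stimulation; lower signal means less secretion.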
# Gal4-VP16 FLuc = counter-screen for ROR gamma inhibitors: Gal4-VP16 reporter; 310,000 compounds, 3.5% hits; Potency, µM (highest dose often 53.6 µM), for inactives: at the highest dose activity, negative = inhibition, most hits filed as inhibitors; Drosophila S2 Gal4-VP16 UAS-luciferase, luminescence, 20 h;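 further: Gal4-VP16 expression switched on by copper sulfate through the metallothionein promoter; potency means the concentration at half of the fitted maximal effect; on the % scale 0 is the no-effect control and ±100 the full control effect; nearly all actives have a fitted effect of over 50% in size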
# * = called active by the depositor; ? = inconclusive; · = no result shown; [ ] = dose if it differs, or a comment. Only some compounds are listed: those with a hit (about 11% of all), similar ones and a draw of the others. Unless noted, the call rests on the fitted dose curve; in most records, active means well fitted curve in the direction sought with a large enough effect; inconclusive means small, poorly fitted or top-dose-only effect, or another doubt; inactive means no such curve, though single readings can be large; an effect the other way counts as inactive or inconclusive.
SMILES,MCF10A rereplic,SW480 rereplic,RORgamma inh,IL1B secr inh,Gal4-VP16 FLuc
CCOC(=O)c1c(NC(=O)C2=C(C)NC(=S)NC2c2ccccc2C(F)(F)F)sc(C)c1C (stereo unspecified),17%,?,?,-14,3.5µM*
Nc1cn(C2OC(CO)C(O)C2O)c(=O)[nH]c1=O (stereo unspecified),-2%,-41%,-1%,30,-2%
Oc1ccc(/C=C/c2nc(-c3ccccc3O)n(-c3ccccc3)n2)cc1,16µM*,?,?,-66*,?
CCCn1c(SCC#N)nc2c(c1=O)C1(CCCC1)Cc1ccccc1-2,?,2%,-23%,6,5%
CCCCn1c(=N)n(CC(O)COc2ccccc2)c2ccccc21 (stereo unspecified),1%,?,22%,?,-11%
CC1CCN(c2ccc(-c3cccc(NC(=O)C(F)(F)F)c3)nn2)CC1,-18%,-8%,?,?,2.8µM*
O=C(Nc1ccc(N2CCOCC2)c(S(=O)(=O)Nc2ccc(Cl)cc2)c1)c1ccc(=O)[nH]n1,8%,11%,·,-56*,·
CSc1nsc(SCC(=O)Nc2ccc(C(N)=O)cc2)n1,2%,-58%,3.2µM*,-12,?
COc1ccc(C2=NN(C3=NN=C(N)Cc4ncnn43)C(O)(C(F)(F)F)C2)cc1 (stereo unspecified),0.58µM*,-5%,8.9µM*,-12,11µM*
COc1cccc(C(C[N+](=O)[O-])c2c(C)[nH]n(-c3ccccc3)c2=O)c1 (stereo unspecified),18%,?,?,0,7.9µM*
CC1=C(C)CC(C(=O)NCCc2ccc(F)cc2)C(C(=O)O)C1 (stereo unspecified),7%,1%[1.84 µM],-26%,-1,-7%
CCCCc1ccc(NC(=S)N2CCN(c3ccccn3)CC2)cc1,17%,4%,16µM*,-16,?
Cc1cc(NC(=O)CSc2nc3c(cc2C#N)CCC3)no1,?,15µM*,-2%,-26,-13%
O=C(O)c1ccccc1NC(c1ccccc1)c1ccc2cccnc2c1O (stereo unspecified),?,?,·,27,·
CCc1nc2c(OCC(=O)N3CCOCC3)cccn2c1N(C)C(=O)COc1ccccc1,·,·,·,-12,·
COc1cc(F)ccc1-c1csc(C(C)(NC(C)=O)c2ccccc2)n1 (stereo unspecified),·,·,·,-6,·
Cc1ccc(C2C(C#N)=C(N)Oc3c2c(=O)n(C)c(=O)n3C)cc1 (stereo unspecified),1%,-7%,-10%,-8,1%
CN1CCN(CC(=O)Nc2nc3c(s2)CCCC3)CC1,?,-14%,-11%,36,2%
Cc1cc(NC(=S)Nc2ccccc2)ccc1Br,1%,?,10µM*,5,?
COc1cccc(-c2ocnc2C(=O)Nc2ccc(N3CCOCC3)cc2N2CCOCC2)c1,15%,-6%,-4%,-4,-3%
CC(=O)NN1C(=O)c2ccccc2NC1c1ccccc1O (stereo unspecified),5%,1%,11µM*,36,?
CCN1C(=S)N[C@@H](c2ccccc2)C(C(=O)OC)=C1C,-2%,-4%[9.22 µM],3.2µM*,25,?
Cc1ccc(/C=C/C(=O)c2c(C)cc(C)[nH]c2=O)cc1,?,?,?,-94*,?
Cc1ccc(S(=O)(=O)N2C[C@@H]3CCCC[C@@H]3[C@@H](C)[C@H]2CC(=O)c2ccccc2)cc1,12%,10%,·,7,·
Cc1nc2c(OCc3cccc(Cl)c3)cccn2c1N(C)Cc1cccs1,·,·,·,-20,·
SMILES,MCF10A rereplic,SW480 rereplic,RORgamma inh,IL1B secr inh,Gal4-VP16 FLuc
COc1ccc2c(C)nc(Nc3nc(C)c(C)c(=O)[nH]3)nc2c1,17%,19%,5µM*,-100*,2.8µM*
O=C(/C=C/c1ccc2c(c1)OCO2)c1ccccc1,·,·,?,·,28%
C#C[C@@]1(O)CC[C@@H]2[C@@H]3CCC4=C(CCC(=O)C4)[C@H]3CC[C@]21C,4%[20.6 µM],0%[20.6 µM],19%[2.98 µM],·,1%[17 µM]
N/C(=N\NC(=O)c1cccc(F)c1)c1cc2ccccc2oc1=O,-4%,10%,1µM*,1,3.5µM*
CCN(CC(=O)Nc1ccccc1OC)CC(=O)Nc1ccccc1-c1ccccc1,15µM*,?,-1%,27,5%
COc1ccc(CCC(=O)Nc2ccc(Cn3ccnc3)cc2)cc1,8%,-12%,11%,-19,4%
CCOC(=O)c1cc(C)sc1NC(=O)c1ccc(Cl)s1,3.3µM*,1%,-1%,-12,4%
N#Cc1ccccc1COc1ccc(/C=C/C(=O)O)cc1,-5%,-4%,0.18µM*,0,0.71µM*
CCCc1nnc(SCC(=O)NC2CCCCC2)n1CCOC,-1%,0%,1%,13,4%
CNC(=S)N1CCN(c2nc(-c3ccc(F)cc3)cs2)CC1,9%,2%,·,-15,·
COC(=O)[C@@]12C[C@@H](CC(=O)N3CCOCC3)C(=O)N(Cc3ccco3)C1=CCC(C)(C)C2,·,·,·,-12,·
O=C(CNC(=S)N(CCCN1CCOCC1)Cc1cccs1)NC1CCCCCCC1,?,13%,-14%,-54*,-2%
CC(=O)Nc1ccc(/C=C/C(=O)c2ccc3c(c2)OCCO3)cc1,?,?,?,-102*,-17%
COc1cc(CN2CCCC(N3CCN(c4ccc(F)cc4)CC3)C2)ccc1F (stereo unspecified),3%,-12%,-42%,-21,-3%
COc1ccc(C=C(c2nc3ccccc3s2)c2nc3ccccc3s2)cc1O,13µM*,?,19%,-98*,1%
O=C1COc2ccc(C(=O)COC(=O)c3cc(S(=O)(=O)N4CCOCC4)ccc3F)cc2N1,-10%,3%,·,-70*,·
C=CCNc1nnc(SCC(=O)N2CCC(C(N)=O)CC2)s1,0%,-2%,·,2,·
CSc1nnc(CSCc2ccc(Cl)cc2Cl)n1-c1ccccc1,11µM*,19%,-12%,-16,0%
COC(=O)C=C1CCC2C3CC(F)C4(O)CC(=O)CCC4(C)C3C(=O)CC12C (stereo unspecified),-2%,6%,·,1,·
COc1cccc(CNC(=O)CSc2nnc3c(n2)[nH]c2ccccc23)c1,-5%,-3%,-13%,21,-18%
Cc1ccc(NC(=O)c2ccc(OCC3CCCO3)cc2)cc1 (stereo unspecified),?,4%,-7%,9,-18%
